The record followed here is PubChem BioAssay (NCI).

Several values for one entry are separate records, joined by “and”; a condition that tells them apart may be missing. Equal entries are not always repeated. About 83,000 compounds went through this panel and 20% of them were active in at least one assay; those are over-represented in the sample as a whole.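 Activity criterion: percent growth below 10, measured after cells in 96-well plates were exposed to a single compound concentration for 48 hours.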 Activity calls are given as the source filed them.

Test systems include DU-145 prostate; K-562 leukemia; MALME-3M melanoma; MDA-MB-231 breast; RXF 393 renal; SF-268 CNS; SF-295 CNS; SF-539 CNS; UACC-257 melanoma; M14 melanoma; HCT-15 colon; HT29 colon; SNB-75 CNS; SNB-19 CNS; U251 CNS; PC-3 prostate; SK-MEL-5 melanoma; UACC-62 melanoma; LOX IMVI melanoma; SK-MEL-28 melanoma.
What all share (test): NCI-60 one-dose screen, 48 h (100 = growth as untreated, 0 = no growth, -100 = all killed)
Common to all, as to conditions: 10 µM unless noted

In the case of `CC(C)(C)c1ccc(OCc2nc3ccccc3n2-c2cccc(N)c2)cc1`, the growth was 80.8% (inactive) and 124% (inactive) with DU-145 prostate; 33.3% (inactive) and 101% (inactive) in the test with K-562 leukemia; 48.7% (inactive) and 101% (inactive) in the test on MALME-3M melanoma; 53.4% (inactive) and 106% (inactive) in the test on MDA-MB-231 breast; 75.3% (inactive) and 90.7% (inactive) with RXF 393 renal; 74.4% (inactive) and 112% (inactive) with SF-268 CNS. For the same compound, the growth with SF-295 CNS is 57.7% (inactive) and 100% (inactive); in the test on SF-539 CNS it was 66.7% (inactive) and 100% (inactive); in the test on UACC-257 melanoma, 73.8% (inactive) and 111% (inactive); in the test with M14 melanoma, 99.8% (inactive) and 103% (inactive); with HCT-15 colon it was 39.3% (inactive) and 103% (inactive); with HT29 colon it was 30.8% (inactive) and 110% (inactive). Moreover, the growth was 56.9% (inactive) and 120% (inactive) with SNB-75 CNS; 75.3% (inactive) and 100% (inactive) in the test with SNB-19 CNS; 59.3% (inactive) and 105% (inactive) in the test with U251 CNS; 35.2% (inactive) and 99.9% (inactive) in the test with PC-3 prostate; 5.56% (active) and 98.9% (inactive) in the test with SK-MEL-5 melanoma; 55.3% (inactive) and 98.3% (inactive) with UACC-62 melanoma. Also, the growth with LOX IMVI melanoma was 54.7% (inactive) and 97.9% (inactive); with SK-MEL-28 melanoma, 79.4% (inactive) and 121% (inactive).

Turning to `O=C1CCC(N2C(=O)c3cccc(NCCCCCC(=O)N4CCN(c5ccc6nc7c(nc6c5C(F)(F)F)C(=O)c5ncccc5C7=O)CC4)c3C2=O)C(=O)N1` (centres undefined), the growth in the test with DU-145 prostate was -88.3% (active); in the test with K-562 leukemia, -0.95% (active); with MALME-3M melanoma it was -99.3% (active); with MDA-MB-231 breast, -46.2% (active); in the test with RXF 393 renal, -72.1% (active); with SF-268 CNS, -29.5% (active). For the same compound, the growth in the test on SF-295 CNS is -84.1% (active); in the test with SF-539 CNS, -95.4% (active); with UACC-257 melanoma it was -98.3% (active); in the test on M14 melanoma it was -87.2% (active); with HCT-15 colon, -69.5% (active); in the test on HT29 colon, -18.7% (active). The growth with SNB-75 CNS is -75.8% (active); in the test on SNB-19 CNS it was -72.3% (active); with PC-3 prostate, -19.8% (active); in the test with SK-MEL-5 melanoma, -95.3% (active); in the test on UACC-62 melanoma it was -72.7% (active); in the test with LOX IMVI melanoma it was -85.1% (active). Further, the growth in the test with SK-MEL-28 melanoma was -84.8% (active).

Take `COc1sc(/C=N/NC(=O)c2[nH]c3ccc(Br)cc3c2-c2ccccc2)cc1Cl`: the growth in the test with DU-145 prostate is -63.2% (active); in the test with K-562 leukemia it was 9.98% (active); in the test on MALME-3M melanoma, 18.1% (inactive); in the test with MDA-MB-231 breast, -68% (active); in the test on RXF 393 renal it was -25.7% (active); in the test with SF-268 CNS, -17.2% (active). Also, the growth is -40.6% (active) in the test on SF-295 CNS; -85.3% (active) in the test with SF-539 CNS; 29% (inactive) in the test on UACC-257 melanoma; -3.6% (active) in the test on M14 melanoma; -26.2% (active) in the test on HCT-15 colon; -52.8% (active) in the test with HT29 colon. In addition, the growth was 42% (inactive) in the test on SNB-75 CNS; -46% (active) with SNB-19 CNS; -40.7% (active) in the test with U251 CNS; 4.59% (active) in the test on PC-3 prostate; -91.1% (active) in the test with SK-MEL-5 melanoma; -30.6% (active) with UACC-62 melanoma. Moreover, the figures for the growth in the test with LOX IMVI melanoma and with SK-MEL-28 melanoma were -91.7% (active) and -33.1% (active), respectively.

As for `N#Cc1ccc(C(=O)NNC(=O)CSc2nc3sc4c(c3c(=O)n2-c2ccc(Cl)cc2)CCCC4)cc1`, the growth with DU-145 prostate was 70.4% (inactive); with K-562 leukemia, 63.4% (inactive); with MALME-3M melanoma it was 39.5% (inactive); in the test with MDA-MB-231 breast, 3.65% (active); in the test with RXF 393 renal, 47.5% (inactive); with SF-268 CNS, 92.7% (inactive). Moreover, the growth in the test with SF-295 CNS is 62.7% (inactive); in the test with SF-539 CNS, -43.9% (active); with UACC-257 melanoma, 91.4% (inactive); in the test on M14 melanoma, 44.7% (inactive); in the test with HCT-15 colon, 51.2% (inactive); with HT29 colon, 56% (inactive). Further, the growth was 86.7% (inactive) in the test on SNB-75 CNS; 51.5% (inactive) in the test on SNB-19 CNS; 67% (inactive) in the test with PC-3 prostate; 38.5% (inactive) in the test on SK-MEL-5 melanoma; 4.59% (active) in the test with UACC-62 melanoma; 39.7% (inactive) in the test with LOX IMVI melanoma. In addition, in the test on SK-MEL-28 melanoma, the growth is 27.8% (inactive).

Regarding `Cc1ccc(NC(=O)N/N=C/c2c[nH]c3ccccc23)c(C)c1`, the growth in the test on DU-145 prostate is 12.9% (inactive); in the test with K-562 leukemia, 10.5% (inactive); with MALME-3M melanoma, 52.8% (inactive); in the test with MDA-MB-231 breast it was 21.1% (inactive); in the test on RXF 393 renal it was -12.3% (active); in the test with SF-268 CNS it was 11.8% (inactive). The growth is 5.78% (active) with SF-295 CNS; -5.67% (active) in the test on SF-539 CNS; 46.5% (inactive) in the test on UACC-257 melanoma; 12.5% (inactive) with M14 melanoma; 9.06% (active) in the test with HCT-15 colon; -35.4% (active) in the test on HT29 colon. The growth in the test with SNB-75 CNS is 14.5% (inactive); with SNB-19 CNS, 34.7% (inactive); in the test with PC-3 prostate, 27.8% (inactive); with SK-MEL-5 melanoma it was 5.42% (active); in the test on UACC-62 melanoma it was 8.67% (active); in the test on LOX IMVI melanoma, -19% (active). For the same compound, in the test on SK-MEL-28 melanoma, the growth was 47.8% (inactive).

For `O=C1Nc2cc(-c3ccc(NS(=O)(=O)c4ccc([N+](=O)[O-])cc4)cc3)ccc2/C1=C/c1ccc[nH]1`, the growth was -44.9% (active) in the test with DU-145 prostate; 12.6% (inactive) with K-562 leukemia; -0.842% (active) with MALME-3M melanoma; 12.3% (inactive) in the test on MDA-MB-231 breast; -44.3% (active) with RXF 393 renal; 46.6% (inactive) in the test with SF-268 CNS. The growth is -32.7% (active) in the test with SF-295 CNS; -54.4% (active) with SF-539 CNS; 4.04% (active) in the test on UACC-257 melanoma; -13.9% (active) in the test with M14 melanoma; 11% (inactive) in the test with HCT-15 colon; -17.3% (active) with HT29 colon. The growth is 34.1% (inactive) with SNB-75 CNS; 31.1% (inactive) in the test with SNB-19 CNS; 25.7% (inactive) with PC-3 prostate; 24.2% (inactive) in the test with SK-MEL-5 melanoma; 0.956% (active) in the test on UACC-62 melanoma; -20.6% (active) in the test on LOX IMVI melanoma. The growth in the test on SK-MEL-28 melanoma was 9.97% (active).

As for `C=CCSc1nnc(-c2c(C)nc3sccn23)o1`, the growth in the test with DU-145 prostate is 110% (inactive); in the test on K-562 leukemia, 98.3% (inactive); in the test with MALME-3M melanoma, 109% (inactive); in the test on MDA-MB-231 breast, 92.6% (inactive); in the test with RXF 393 renal it was 99.9% (inactive); in the test with SF-268 CNS, 110% (inactive). Also, the growth with SF-295 CNS is 89.2% (inactive); in the test on SF-539 CNS, 90.4% (inactive); in the test with UACC-257 melanoma it was 86.9% (inactive); in the test on M14 melanoma it was 92.5% (inactive); in the test with HCT-15 colon, 92.7% (inactive); in the test with HT29 colon, 96.1% (inactive). Moreover, the growth was 69.1% (inactive) in the test with SNB-75 CNS; 82.7% (inactive) in the test on SNB-19 CNS; 88.9% (inactive) in the test on PC-3 prostate; 95.5% (inactive) in the test on SK-MEL-5 melanoma; 74.4% (inactive) in the test on UACC-62 melanoma; 95.5% (inactive) in the test on LOX IMVI melanoma. Also, the growth with SK-MEL-28 melanoma was 96.7% (inactive).

In the case of `C[C@@H]1[C@H]2C[C@@H](C[C@H]1NCc1nc3ccccc3n1C1CCCCCC1)C2(C)C`, the growth was 88.3% (inactive) with DU-145 prostate; 24.1% (inactive) in the test with K-562 leukemia; 51.4% (inactive) with MALME-3M melanoma; 77.8% (inactive) in the test on MDA-MB-231 breast; 19% (inactive) with RXF 393 renal; 75.6% (inactive) in the test with SF-268 CNS. Further, the growth with SF-295 CNS is 57.6% (inactive); in the test on SF-539 CNS it was 77.1% (inactive); in the test with UACC-257 melanoma, 64.7% (inactive); in the test with M14 melanoma, 61% (inactive); in the test with HCT-15 colon, 27.3% (inactive); in the test with HT29 colon it was 51.4% (inactive). Further, the growth with SNB-75 CNS is 82% (inactive); with SNB-19 CNS, 59.3% (inactive); in the test with PC-3 prostate, 37.1% (inactive); in the test on SK-MEL-5 melanoma, 4.99% (active); in the test on UACC-62 melanoma, 47.9% (inactive); with LOX IMVI melanoma it was 44% (inactive). Further, the growth in the test with SK-MEL-28 melanoma is 77.5% (inactive).
